From PubChem BioAssay AID504725 (Broad Institute, 2011)
Measured potencies and affinities stand elsewhere. A number with no mark means an inactive call. No rule for the calls is given here.

Biological target: KSHV LANA C-terminal domain (residues 932-1162) binding to LBS DNA (UniProt O40947)
Test: inhibitors of C-LANA binding to LBS DNA, dose response, biochemical, fluorescence polarization, cherry-picked samples (AID 504725)
Details: MBP-C-LANA / FAM-LBS DNA fluorescence polarization; series mostly up to 35 µM; activity change, negative = inhibition: at the top concentration

SMILES | activity change, negative = inhibition [%]
CC(Cc1ccccc1)NC(=O)NC(C)Cc1ccccc1 (stereo not drawn) | -8.14
CCCCc1ccc(C(=O)O)nc1 | -11.9
CCOC(=O)c1c(/N=C/c2c(O)n(-c3cccc(C)c3)c(=O)[nH]c2=O)sc2c1CCCC2 | -1.71
CN(C)C1C(=O)C(C(N)=O)=C(O)C2(O)C(=O)C3=C(O)c4c(O)cccc4C(C)(O)C3C(O)C12 (stereo not drawn) | 1.03
CC(C)CC(=O)Nc1ccc(S(=O)(=O)N2CC3CC(C2)c2cccc(=O)n2C3)cc1 (stereo not drawn) | -0.361
CC(OC(=O)c1cn(C)c2ccccc12)C(=O)N1CCCC1 (stereo not drawn) | 1.34
Cc1cc(OCC(=O)OC(C)(C)C)c2c3c(c(=O)oc2c1)CCC3 | 4.26
O=c1[nH]c(=O)n(C2CCCCC2)c(O)c1C=Nc1ccc(N2CCOCC2)cc1 | -1.79
COC(=O)C1=C(c2ccc(OC(F)(F)F)cc2)C[C@@H]2CC[C@H]1N2C(=O)NC1CCCCC1 | -1.08
CCn1c(O)c(N=Nc2cccc(S(=O)(=O)N3CCOCC3)c2)c(=O)n(CC)c1=S | 0.812
Cc1cc(=O)oc2cc(OCC(=O)N3CCN(Cc4ccc5c(c4)OCO5)CC3)ccc12 | 4.13
COCCNC(=O)Cn1cc(/C=C2\C(=O)NC(=O)N(c3cccc(C)c3C)C2=O)c2ccccc21 | 0.685
O=c1c2ccccc2nc(/C=C\c2ccccc2[N+](=O)[O-])n1-c1ccccc1O | -4.88
